In assay [1] the target is Tumor necrosis factor receptor superfamily member 10B (Homo sapiens) (UniProt O14763). As to the kind of experiment: caspase-8 TRAIL sensitization, hit retest, confirmation, cell-based, NB7+caspase-8, with/without TRAIL, luminescence panel (AID 651596). The settings on record: NB7 neuroblastoma + caspase-8, TRAIL sensitization, luminescence viability, with TRAIL, mean of runs, at 10 µM, stronger effect = higher value.

Test in assay [2]: as above
Particulars: NB7 neuroblastoma + caspase-8, without TRAIL, luminescence viability, without TRAIL, mean of runs, at 10 µM; in the data active = activity above about 50%; inactive = the rest.

In PubChem BioAssay one finds activity data, which are given here for 76 molecules.

Structures are written as SMILES.

Sequence of Tumor necrosis factor receptor superfamily member 10B (Homo sapiens) (O14763 whole entry, looked up): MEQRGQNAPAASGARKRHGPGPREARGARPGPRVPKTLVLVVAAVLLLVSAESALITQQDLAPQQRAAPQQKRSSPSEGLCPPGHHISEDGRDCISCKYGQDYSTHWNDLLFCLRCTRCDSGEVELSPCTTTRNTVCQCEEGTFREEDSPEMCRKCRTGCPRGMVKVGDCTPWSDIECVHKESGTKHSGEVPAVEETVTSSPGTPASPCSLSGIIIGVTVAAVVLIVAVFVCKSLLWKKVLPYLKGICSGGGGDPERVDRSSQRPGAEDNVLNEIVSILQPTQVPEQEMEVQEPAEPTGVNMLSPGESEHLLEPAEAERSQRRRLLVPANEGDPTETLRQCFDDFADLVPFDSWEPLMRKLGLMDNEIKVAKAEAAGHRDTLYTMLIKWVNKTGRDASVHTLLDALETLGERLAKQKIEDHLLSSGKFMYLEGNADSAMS

With `Cc1cccc(NC(=O)c2nc[nH]c2C(=O)N[C@@H](CCCCNC(=O)OC(C)(C)C)C(=O)OC(C)(C)C)c1`, the values for the activity in assay [1] and in assay [2] were 80.3% and 77%, respectively.
On the same counts, the results for `C/C(=N\NC(=O)c1nn(C)c(C)c1Br)c1cccc(NC(=O)c2ccc(F)cc2)c1` are 46% and 50.5%.
For `CC(C)c1ccc2c(c1)CC[C@H]1[C@](C)(CN)CCC[C@]21C` the same measures were 33.8% and 97.2%.
For `COc1ccc(C(=O)O/N=C(\N)c2ccccn2)c(OC)c1` the same measures were 75.5% and 83.2%.
Consider `COc1ccc(-c2ccc3ccccc3n2)cc1`, for which the values for the activity in assay [1] and in assay [2] were 32.4% and 16%, respectively.
For `Cc1noc(N)c1C(=O)Nc1ccc(C(C)(C)C)cc1` the same measures were 46.1% and 48.9%.
For `O=C(/C=C/c1ccc(F)cc1)NC(=S)Nc1ccccc1C(=O)NC1CCCCC1` the same measures were -1.65% and -0.275%.
Take `CC(c1ccco1)N(C(=O)COc1ccc(Cl)cc1Cl)c1ccccn1` (configuration not stated): the figures for the activity in assay [1] and in assay [2] were -4.47% and 10.2%, respectively.
For `CC(C)N1CCc2c(sc(NC(=O)c3ccc([N+](=O)[O-])o3)c2C(N)=O)C1` the same measures were -2.23% and 93.5%.
Turning to `CNC[C@@H](Cc1ccccc1)NC[C@@H](CC1CCCCC1)NCCCc1ccccc1`, the figures for the activity in assay [1] and in assay [2] were 99.3% and 99.6%, respectively.
For `Cn1c(N/N=C/c2cc3ccccc3nc2Cl)nc2ccccc21`, the activity turned out to be 92.3% in assay [1] and 94% in assay [2].
As for `COc1nn(-c2ccccc2)c(=O)c(Cl)c1Cl`, the activity in assay [1] came to 92.3%; in assay [2] it was 96.3%.
For `Cc1ccccc1C(=O)Nc1nnc(SCC(=O)NCc2ccco2)s1` the same measures were 61.1% and 58.2%.
On to `O=C(CC(Nc1ccc(Cl)cc1)C(=O)O)c1ccccc1` (configuration not stated), for which the activity was determined as 60.6% in assay [1] and 73.2% in assay [2].
Turning to `COc1ccccc1-c1cc2nc(-c3ccccc3)cc(N3CCN(C(=O)c4ccco4)CC3)n2n1`, the activity turned out to be 81.9% in assay [1] and 66% in assay [2].
On the same counts, the results for `Cc1cc2ncc(-c3ncc(C(F)(F)F)cc3Cl)cn2n1` are 45.7% and 41.9%.
Regarding `CC(C)(C)c1ccc(-c2noc(CCC(=O)N3CCOCC3)n2)cc1`, the figures for the activity in assay [1] and in assay [2] were 66.5% and 64.2%, respectively.
On the same counts, the results for `c1ccc2oc(-c3csc(N4CCOCC4)n3)cc2c1` are 67.7% and 51.3%.
For `C=C(C)c1nc(Oc2ccccc2)nc(Oc2ccccc2)n1` the same measures were 77% and 77.6%.
On the same counts, the results for `Cc1ccc(NC(=O)CSc2ccc(-c3ccc4c(c3)OCO4)nn2)cc1F` are 39% and 44.9%.
As for `CC(C)Sc1cc(Cl)nc(NC(=O)Nc2ccccc2)n1`, the activity worked out at 98.4% in assay [1] and 99.7% in assay [2].
Consider `CCOc1cc(/C=C\[N+](=O)[O-])ccc1OCC(=O)Nc1ccccc1C`, for which the values for the activity in assay [1] and in assay [2] were 88.8% and 91.9%, respectively.
On the same counts, the results for `Cc1ccc(C(=O)Nc2ncc3c(Cl)cccc3n2)cc1` are 91.5% and 89%.
For `CCCc1ccc(-c2cc(C(=O)Nc3ccc([N+](=O)[O-])cn3)c3ccccc3n2)cc1` the same measures were 43.2% and 33.6%.
For `CC(C)(C)C(=O)Nc1ccc(-c2cn3ccsc3n2)cc1`, the activity in assay [1] worked out at 95.7%; in assay [2] it was 95.8%.
For `CCOc1ccc(C(=O)Nc2ccc3c(c2)OCCO3)cc1` the same measures were 70.5% and 61.4%.
On the same counts, the results for `O=C(/C=C/Nc1ccccc1C(F)(F)F)c1ccco1` are 97.2% and 99.3%.
On the same counts, the results for `Cc1occc1C(=O)O/N=C(\N)c1ccccc1` are 89.7% and 92.8%.
`CC(=O)Oc1ccccc1/C=C/c1nc2ccccc2c(=O)o1`: the activity in assay [1] was determined as 83.7%; in assay [2], 84.8%.
`COc1cc2c(cc1OC)C(c1ccccc1)N(C(=O)CCl)CC2` (configuration not stated): the activity stood at 98.3% in assay [1] and 92.4% in assay [2].
On the same counts, the results for `CCC(=O)Nc1cc2nn(-c3ccc(OC)cc3)nc2cc1C` are 62.5% and 61.8%.
For `COc1ccc(/C=N/Nc2cc(C)nc(-n3nc(C)cc3C)n2)c(OC)c1` the same measures were 6.72% and 12.9%.
On the same counts, the results for `CCc1ccc(/C=N/NC(=O)c2ccccn2)cc1` are 83.9% and 73%.
Regarding `CCCCCCC[N+](CC)(CC)CCCCc1ccc(Cl)cc1`, the activity in assay [1] was 43.9%; in assay [2], 47.1%.
With `Cc1cc(C(=O)Cn2nnc3ccccc3c2=O)c(C)n1Cc1cccs1`, the activity in assay [1] stood at 65.1%; in assay [2], 58.3%.
In the case of `COc1cccc(N=c2oc3ccc(OC)cc3cc2-c2nc3ccccc3[nH]2)c1`, the activity was 12.8% in assay [1] and 18.1% in assay [2].
For `Cc1ccc(-n2c(C3CC3c3ccc(Cl)cc3)n[nH]c2=S)cc1` (configuration not stated) the same measures were 52.8% and 46.7%.
Regarding `Nc1nn2cc(-c3ccc(Br)cc3)nc2c2ccccc12`, the activity was 53.9% in assay [1] and 47.2% in assay [2].
On the same counts, the results for `COc1ccc(/C=C/C(=O)NC(=S)Nc2ccccn2)cc1` are 29% and 37.3%.
For `CC(C)c1ccc(-n2c(-c3ccccc3)c[n+]3c2CCc2ccccc2-3)cc1` the same measures were 77% and 75.5%.
On the same counts, the results for `COc1ccccc1NC(=O)Nc1ccc2c(c1)nnn2C` are 20.6% and 7.6%.
As to `Cc1nc(N)nc(N)c1-c1ccc([N+](=O)[O-])cc1`, the activity in assay [1] amounted to 71.8%; in assay [2], 81.2%.
On the same counts, the results for `C=C(C)[C@@H]1C2=CC(C(=O)OC)=C(C[C@H](C(=C)C)[C@H]3O[C@H]3C3=C[C@H]1OC3=O)O2` are 72.2% and 96%.
On the same counts, the results for `S=c1[nH]ncn1/N=C/c1ccc(N2CCOCC2)cc1` are 62% and 59.8%.
With `O=C(Nc1cnn(C23CC4CC(CC(C4)C2)C3)c1)c1cnn2c(C(F)(F)F)cc(-c3ccco3)nc12`, the activity in assay [1] amounted to 76.4%; in assay [2] it was 70.3%.
Regarding `Cc1ccc(/C=N/Nc2nnc(Cl)c3ccccc23)cc1`, the activity came out at 82.6% in assay [1] and 73.8% in assay [2].
On the same counts, the results for `CCN(c1ccccc1)S(=O)(=O)c1ccc(OC)c(NC(=O)c2cc(F)c(F)c(F)c2F)c1` are 63.3% and 87.5%.
For `O=C(Nc1ccc2c(c1)OCCO2)Nc1ccc2c(c1)OCO2`, the results for the activity in assay [1] and in assay [2] were 81.4% and 79.5%, respectively.
On the same counts, the results for `CC(C)N(Cc1ccccc1)C(=O)COC(=O)c1cnc(Cl)c(Cl)c1` are 81.2% and 72%.
On the same counts, the results for `CC(=O)Oc1ccccc1C(=O)C=Cc1cccc([N+](=O)[O-])c1` are 36.3% and 76.7%.
For `O=C1C(=Cc2ccc(Cl)cc2)CCc2ccccc21` the same measures were 85.8% and 78.7%.
Take `Cc1ccc(C(=O)N/N=C\c2ccc[nH]2)cc1[N+](=O)[O-]`: the activity in assay [1] is 80.7%; in assay [2] it was 79.4%.
On the same counts, the results for `O=C(CN1CCN(S(=O)(=O)c2ccc(F)cc2)CC1)Nc1ccc(Cl)c(C(F)(F)F)c1` are 24.1% and 31.8%.
On the same counts, the results for `COc1cc2nc(CN(C)Cc3ccc(C(C)(C)C)cc3)[nH]c(=O)c2cc1OC` are 70.5% and 68%.
For `CCOC(=O)c1c(NC(=O)COc2ccccc2OCC)sc2c1CC(C)(C)NC2(C)C` the same measures were 95.8% and 99.3%.
With `O=C(Nc1cccc(Cl)c1)c1nc[nH]c1C(=O)NCCCNC(=O)c1[nH]cnc1C(=O)Nc1cccc(Cl)c1`, the values for the activity in assay [1] and in assay [2] were 45.5% and 77.4%, respectively.
On the same counts, the results for `Fc1cccc2sc(Nc3nnc(-c4ccccc4)o3)nc12` are 71% and 73%.
On the same counts, the results for `C/C(=N\NC(=O)c1ccccc1O)c1cccs1` are 68.1% and 58.9%.
On the same counts, the results for `COc1ccc(S(=O)(=O)N2CCC(C(=O)NCCC3=CCCCC3)CC2)cc1C` are 13.8% and 22.2%.
For `C#CC(=O)N(c1cc(OC)ccc1OC)C(C(=O)NC1CCCC1)c1cccs1` (configuration not stated), the activity amounted to 98.2% in assay [1] and 98.5% in assay [2].
For `S=c1nc[nH]c2c1ncn2C1CCCO1` (configuration not stated) the same measures were 17.8% and 47.4%.
On the same counts, the results for `Cc1ccc(CS(=O)(=O)c2ncc(Cl)c(C(=O)Nc3ccc(OC(F)F)cc3)n2)cc1` are 5.62% and -6.55%.
For `COc1cc2c3nnc(-c4ccc(F)cc4)c-3cn(Cc3ccc(C)cc3)c2cc1OC` the same measures were 24.2% and 60.6%.
For `CCOC(=O)c1cnc2c(-c3ccccc3)cnn2c1C`, the figures for the activity in assay [1] and in assay [2] were 50% and 35.7%, respectively.
In the case of `CCOc1ccc(-c2ccc(SCC)nn2)cc1`, the results for the activity in assay [1] and in assay [2] were 75.4% and 71.5%, respectively.
Turning to `COc1cccc(-c2nnc(Nc3nc4c(F)cccc4s3)o2)c1`, the activity in assay [1] is 81.2%; in assay [2], 84.2%.
For `COc1ccc(-c2nnc(NC(=O)c3ccco3)s2)cc1` the same measures were 55.4% and 60.6%.
On the same counts, the results for `Cc1cccc(NC(=S)NC(=O)c2ccc(-c3ccccc3)cc2)n1` are 55.5% and 55.3%.
In the case of `Cc1ccc(Nc2nc(N)nc(CCl)n2)cc1`, the values for the activity in assay [1] and in assay [2] were 98.9% and 97.5%, respectively.
On the same counts, the results for `CC(C)(C)OC(=O)NCCCC[C@H](NC(=O)c1[nH]cnc1C(=O)Nc1ccccc1)C(=O)OC(C)(C)C` are 74.2% and 58.6%.
On the same counts, the results for `CC1CCc2cc(F)ccc2N1C(=O)CCl` (configuration not stated) are 99.3% and 98.8%.
For `CN(NC(=O)c1ccc(Cl)cc1)c1nc(-c2ccccc2)nnc1C(F)(F)F` the same measures were 61.9% and 57.8%.
For `COc1ccc(-c2cc(C(=O)OCC(=O)N3CCOCC3)c3ccccc3n2)cc1`, the values for the activity in assay [1] and in assay [2] were 36.6% and 49.6%, respectively.
For `CCN1CCN(Cc2ccc(NC(=O)c3cc(NC(=O)c4cncc(-c5cccs5)c4)cc(OC)c3)cc2C(F)(F)F)CC1` the same measures were 68% and 91.9%.
For `CC(C)c1ccc(/C=C/C(=O)Nc2nncs2)cc1` the same measures were 57.7% and 66.2%.
For `Cc1c(P(=S)(c2ccccc2)c2ccccc2)[n+]2ccccc2n1C/C=C/c1ccccc1` the same measures were 83.3% and 56.9%.
